From PubChem BioAssay AID1159580 (chemical genetic matrix, 2015)
About 2,000 (36%) of roughly 5,500 compounds were called active. Inconclusive results (about 18%) are left out. Rule as the data show it: active = normalized growth mostly below about 0.91 (no sharp cut-off); inconclusive = no clear call, values can overlap the other calls; inactive = mostly above about 0.92. Some of the results follow.

Experiment: chemical genetic growth profiling, strain panel (AID 1159580);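 also: tested at 20 µM; growth read once vehicle control cultures reached saturation at 30 °C; 1 = growth at the plate median or of vehicle wells; lower values mean less growth of the strain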
Conditions: growth OD

Measured: normalized growth

C[CH2][Hg][S]c1ccccc1C(=O)O
active: S. cerevisiae deletion strains, locus YJR075W, strain HOC1, stronger effect = lower value 0.0601 | S. cerevisiae deletion strains, locus YKL009W, strain mrt4, stronger effect = lower value 0.078 | S. cerevisiae deletion strains, locus YKL068W, stronger effect = lower value 0.0532 | S. cerevisiae deletion strains, locus YKL085W, strain MDH1 (second series), stronger effect = lower value 0.0507 | S. cerevisiae deletion strains, locus YKL085W, strain MDH1, stronger effect = lower value 0.0507 | S. cerevisiae deletion strains, locus YKL160W, strain elf1, stronger effect = lower value 0.0622 | S. cerevisiae deletion strains, locus YKL190W, strain CNB1, stronger effect = lower value 0.0466 | S. cerevisiae deletion strains, locus YKR001C, strain vps1, stronger effect = lower value 0.0606 | S. cerevisiae deletion strains, locus YKR026C, strain gcn3, stronger effect = lower value 0.0601 | S. cerevisiae deletion strains, locus YKR091W, strain srl3, stronger effect = lower value 0.0575 | S. cerevisiae deletion strains, locus YLL001W, strain dnm1, stronger effect = lower value 0.058 | S. cerevisiae deletion strains, locus YLL026W, stronger effect = lower value 0.0549 | S. cerevisiae deletion strains, locus YLL041C, strain sdh2, stronger effect = lower value 0.0553 | S. cerevisiae deletion strains, locus YLR027C, strain aat2, stronger effect = lower value 0.0538 | S. cerevisiae deletion strains, locus YLR039C, strain RIC1, stronger effect = lower value 0.0815 | S. cerevisiae deletion strains, locus YLR058C, strain SHM2, stronger effect = lower value 0.0473 | S. cerevisiae deletion strains, locus YLR102C, strain apc9, stronger effect = lower value 0.0603 | S. cerevisiae deletion strains, locus YLR113W, strain HOG1, stronger effect = lower value 0.153 | S. cerevisiae deletion strains, locus YLR221C, strain rsa3, stronger effect = lower value 0.0597 | S. cerevisiae deletion strains, locus YLR258W, strain gsy2, stronger effect = lower value 0.0592 | S. cerevisiae deletion strains, locus YLR262C, strain YPT6 (second series), stronger effect = lower value 0.0742 | S. cerevisiae deletion strains, locus YLR262C, strain YPT6, stronger effect = lower value 0.105 | S. cerevisiae deletion strains, locus YLR268W, strain sec22, stronger effect = lower value 0.0621 | S. cerevisiae deletion strains, locus YLR320W, strain mms22, stronger effect = lower value 0.0814 | S. cerevisiae deletion strains, locus YLR330W, strain CHS5, stronger effect = lower value 0.0525 | S. cerevisiae deletion strains, locus YLR342W, strain FKS1 (second series), stronger effect = lower value 0.0638 | S. cerevisiae deletion strains, locus YLR342W, strain FKS1, stronger effect = lower value 0.0616 | S. cerevisiae deletion strains, locus YLR357W, strain rsc2, stronger effect = lower value 0.112 | S. cerevisiae deletion strains, locus YLR370C, strain arc18, stronger effect = lower value 0.0588 | S. cerevisiae deletion strains, locus YLR371W, strain rom2, stronger effect = lower value 0.0587 | S. cerevisiae deletion strains, locus YLR384C, strain iki3, stronger effect = lower value 0.0582 | S. cerevisiae deletion strains, locus YLR418C, strain cdc73, stronger effect = lower value 0.0891 | S. cerevisiae deletion strains, locus YML016C, strain PPZ1, stronger effect = lower value 0.0465 | S. cerevisiae deletion strains, locus YML032C, strain rad52, stronger effect = lower value 0.0656 | S. cerevisiae deletion strains, locus YML120C, strain ndi1, stronger effect = lower value 0.0572 | S. cerevisiae deletion strains, locus YML124C, strain tub3, stronger effect = lower value 0.0558 | S. cerevisiae deletion strains, locus YMR058W, strain fet3, stronger effect = lower value 0.0565 | S. cerevisiae deletion strains, locus YMR078C, strain ctf18, stronger effect = lower value 0.0699 | S. cerevisiae deletion strains, locus YMR125W, strain sto1, stronger effect = lower value 0.0708 | S. cerevisiae deletion strains, locus YMR129W, stronger effect = lower value 0.0561 | S. cerevisiae deletion strains, locus YMR205C, strain PFK2, stronger effect = lower value 0.0823 | S. cerevisiae deletion strains, locus YMR223W, strain ubp8, stronger effect = lower value 0.0597 | S. cerevisiae deletion strains, locus YMR231W, strain pep5, stronger effect = lower value 0.0664 | S. cerevisiae deletion strains, locus YMR263W, strain SAP30, stronger effect = lower value 0.0559 | S. cerevisiae deletion strains, locus YMR307W, strain GAS1, stronger effect = lower value 0.0969 | S. cerevisiae deletion strains, locus YNL067W, strain RPL9B, stronger effect = lower value 0.0481 | S. cerevisiae deletion strains, locus YNL071W, strain lat1, stronger effect = lower value 0.0589 | S. cerevisiae deletion strains, locus YNL128W, strain TEP1, stronger effect = lower value 0.0596 | S. cerevisiae deletion strains, locus YNL153C, strain GIM3, stronger effect = lower value 0.0483 | S. cerevisiae deletion strains, locus YNL183C, strain NPR1, stronger effect = lower value 0.004 | S. cerevisiae deletion strains, locus YNL209W, strain ssb2, stronger effect = lower value 0.057 | S. cerevisiae deletion strains, locus YNL233W, strain BNI4, stronger effect = lower value 0.0515 | S. cerevisiae deletion strains, locus YNL248C, strain rpa49, stronger effect = lower value 0.0737 | S. cerevisiae deletion strains, locus YNL250W, strain rad50, stronger effect = lower value 0.0619 | S. cerevisiae deletion strains, locus YNL271C, strain bni1, stronger effect = lower value 0.0596 | S. cerevisiae deletion strains, locus YNL298W, strain CLA4, stronger effect = lower value 0.0571 | S. cerevisiae deletion strains, locus YNL307C, strain MCK1, stronger effect = lower value 0.0641 | S. cerevisiae deletion strains, locus YNL322C, strain KRE1 (second series), stronger effect = lower value 0.0632 | S. cerevisiae deletion strains, locus YNL322C, strain KRE1, stronger effect = lower value 0.0468 | S. cerevisiae deletion strains, locus YNR049C, strain mso1, stronger effect = lower value 0.0543 | S. cerevisiae deletion strains, locus YNR052C, strain pop2, stronger effect = lower value 0.061 | S. cerevisiae deletion strains, locus YOL006C, strain TOP1, stronger effect = lower value 0.0904 | S. cerevisiae deletion strains, locus YOL012C, strain htz1 0.178 | S. cerevisiae deletion strains, locus YOL147C, strain pex11, stronger effect = lower value 0.0589 | S. cerevisiae deletion strains, locus YOR001W, strain rrp6, stronger effect = lower value 0.0639 | S. cerevisiae deletion strains, locus YOR061W, strain CKA2, stronger effect = lower value 0.0446 | S. cerevisiae deletion strains, locus YOR069W, strain VPS5, stronger effect = lower value 0.0457 | S. cerevisiae deletion strains, locus YOR070C, strain gyp1, stronger effect = lower value 0.0575 | S. cerevisiae deletion strains, locus YOR080W, strain dia2, stronger effect = lower value 0.0641 | S. cerevisiae deletion strains, locus YOR083W, strain WHI5, stronger effect = lower value 0.0608 | S. cerevisiae deletion strains, locus YOR106W, strain vam3, stronger effect = lower value 0.0597 | S. cerevisiae deletion strains, locus YOR136W, strain idh2, stronger effect = lower value 0.0686 | S. cerevisiae deletion strains, locus YOR144C, strain elg1, stronger effect = lower value 0.0566 | S. cerevisiae deletion strains, locus YOR184W, strain ser1, stronger effect = lower value 0.065 | S. cerevisiae deletion strains, locus YOR231W, strain MKK1, stronger effect = lower value 0.125 | S. cerevisiae deletion strains, locus YOR265W, strain rbl2, stronger effect = lower value 0.0558 | S. cerevisiae deletion strains, locus YOR270C, strain vph1, stronger effect = lower value 0.0908 | S. cerevisiae deletion strains, locus YOR290C, strain snf2, stronger effect = lower value 0.0723 | S. cerevisiae deletion strains, locus YOR316C, strain cot1, stronger effect = lower value 0.0555 | S. cerevisiae deletion strains, locus YPL051W, strain arl3, stronger effect = lower value 0.0607 | S. cerevisiae deletion strains, locus YPL055C, strain LGE1, stronger effect = lower value 0.0725 | S. cerevisiae deletion strains, locus YPL078C, strain atp4, stronger effect = lower value 0.0632 | S. cerevisiae deletion strains, locus YPL106C, strain sse1, stronger effect = lower value 0.0983 | S. cerevisiae deletion strains, locus YPL240C, strain hsp82, stronger effect = lower value 0.0533 | S. cerevisiae deletion strains, locus YPL241C, strain CIN2, stronger effect = lower value 0.0538 | S. cerevisiae deletion strains, locus YPL256C, strain CLN2, stronger effect = lower value 0.135 | S. cerevisiae deletion strains, locus YPR119W, strain clb2, stronger effect = lower value 0.0599 | S. cerevisiae deletion strains, locus YPR141C, strain kar3, stronger effect = lower value 0.0633 | S. cerevisiae deletion strains, locus YPR163C, strain tif3, stronger effect = lower value 0.0679 | S. cerevisiae deletion strains, locus YPR167C, strain met16, stronger effect = lower value 0.0597 | S. cerevisiae deletion strains, strain wtn01, stronger effect = lower value 0.0565 | S. cerevisiae strains, strain wild type, stronger effect = lower value 0.0464
